Data on 38 compounds can be found in ChEMBL document CHEMBL3433997, “St. Jude Leishmania screening dataset” (2016).

What all share (format): functional
Experiment [1] concerns the target Solute carrier family 2, facilitated glucose transporter member 1 (Homo sapiens) (UniProt P11166). Briefly: ST_JUDE_LEISH: Cytotoxicity at 2uM final concentration against transgenic Leishmania Mexicana promastigotes LmGLUT1 that are glucose transport deficient and complemented with the human glucose transporter GLUT1. Activity is measured by DNA content using SYBR green in vitro.

In experiment [2] the target is Hexose transporter 1 (Plasmodium falciparum) (UniProt O97467). Kind of experiment: ST_JUDE_LEISH: Cytotoxicity at 2uM final concentration against transgenic Leishmania Mexicana promastigotes LmPfHT that are glucose transport deficient and complemented with the Plasmodium falciparum hexose transporter. Activity is measured by DNA content using SYBR green in vitro.
Experiment [3] deals with Glucose transporter (Leishmania mexicana) (UniProt O61059). Briefly: ST_JUDE_LEISH: Cytotoxicity at 2uM final concentration against transgenic Leishmania Mexicana promastigotes LmGT2 that are glucose transport deficient and complemented with the L. Mexicana glucose transporter 2. Activity is measured by DNA content using SYBR green in vitro.

Chain of Solute carrier family 2, facilitated glucose transporter member 1 (Homo sapiens) (P11166 whole entry): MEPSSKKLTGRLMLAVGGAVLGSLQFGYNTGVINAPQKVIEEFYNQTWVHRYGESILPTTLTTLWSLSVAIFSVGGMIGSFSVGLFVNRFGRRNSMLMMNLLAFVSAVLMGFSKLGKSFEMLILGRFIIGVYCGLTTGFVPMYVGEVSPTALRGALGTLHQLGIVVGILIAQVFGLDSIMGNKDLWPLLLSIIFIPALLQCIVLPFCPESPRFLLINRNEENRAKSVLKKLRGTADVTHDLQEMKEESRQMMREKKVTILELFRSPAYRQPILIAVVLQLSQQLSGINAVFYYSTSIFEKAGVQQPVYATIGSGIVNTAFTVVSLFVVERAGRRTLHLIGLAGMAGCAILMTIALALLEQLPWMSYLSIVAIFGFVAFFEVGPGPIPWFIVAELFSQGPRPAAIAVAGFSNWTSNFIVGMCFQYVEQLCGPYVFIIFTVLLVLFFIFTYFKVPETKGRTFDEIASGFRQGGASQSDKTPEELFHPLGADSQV

As usually defined, the inhibition is the drop in the measured response relative to a control, in per cent. `COc1cc(-c2nc(-c3ccc(C(=O)c4ccc(F)cc4)cc3)c(-c3ccccc3)[nH]2)cc(OC)c1O`: the inhibition in experiment [1] was 3.28%; in experiment [2], -0.56%; in experiment [3], 0.05%.
On the same counts, the results for `CC(C)NCc1ccc(-c2cccc(-c3nc4cc(C(F)(F)F)ccc4[nH]3)c2)cc1` are 3.55%, 3.48% and 4.16%.
Taken in the same sequence, the figures for `O=C(Cc1ccccc1)NC(c1ccc(Cl)cc1)c1ccc2cccnc2c1O` (centres undefined) were 6.92%, 4.47% and 1.97%.
As for `Cc1cccc2nc(-c3ccc(-c4cccc(CN5CCN(c6ccc(C#N)cn6)CC5)c4)s3)[nH]c12`, the results for the inhibition in experiment [1], in experiment [2] and in experiment [3] were 0.91%, -1.69% and 1.21%, respectively.
Taken in the same sequence, the figures for `C[C@@H](Oc1cc(-n2cnc3ccc(NC(=O)NC(C)(C)C)cc32)sc1C(N)=O)c1ccccc1Cl` were 4.54%, 3.45% and 2.98%.
On the same counts, the results for `Cc1cc(Nc2ccc(O)cc2)nc2cccc(O)c12` are 2.06%, 0.79% and 3.84%.
Taken in the same sequence, the figures for `CC(C)C[C@H]1C(=O)N[C@H](C2Cc3ccccc3C2)C(=O)N1[C@@H](C(=O)Nc1ccccc1OCc1ccccc1)c1ccc(F)cc1F` were 0.86%, -0.17% and -0.16%.
With `O=C(/C=C/c1ccc(Cl)c(Cl)c1)NCCCCCN1CCN(C(=O)Nc2ccc(OC(F)F)cc2)CC1`, the inhibition was 2.15% in experiment [1], 1.76% in experiment [2] and -2.1% in experiment [3].
For the compound `COc1ccc2[nH]cc(C3CCN(CCCCNC(=O)c4ccc(NC(=O)c5ccc(Cl)cc5)cc4)CC3)c2c1`, the inhibition in experiment [1] came out at 4.59%; in experiment [2], 4.04%; in experiment [3], 5.72%.
Take `Cc1ccc(C(=O)NCC2CCN(c3ccc(C(F)(F)F)cc3NC(=O)c3ccco3)CC2)cn1`: the figures for the inhibition in experiment [1], in experiment [2] and in experiment [3] were 2.76%, -2.99% and 3.12%, respectively.
Taken in the same sequence, the figures for `CC(C)C[C@@H](/C=N/N1CCOC1=O)NC(=O)[C@H](CC(C)C)NC(=O)c1ccc(F)cc1` were 7.39%, 11.5% and 6.1%.
Take `Cc1cc(-c2cnc(N)c(-c3ccc(N4CCN(C)CC4)cc3)c2)cc(C)c1O`: the inhibition in experiment [1] came out at 3.43%; in experiment [2], 0.67%; in experiment [3], 2.45%.
`N#Cc1cccc(C(O)CN(Cc2ccccc2)Cc2ccccc2)c1` (centres undefined): the values for the inhibition in experiment [1], in experiment [2] and in experiment [3] were 1.37%, 1.53% and 2.04%, respectively.
Turning to `CC(=O)Nc1ncc(C(=O)Nc2ccc(-c3cccc(-c4nc5cc(C(F)(F)F)ccc5[nH]4)c3)cc2)s1`, the figures for the inhibition in experiment [1], in experiment [2] and in experiment [3] were -2.18%, -2.1% and -2.74%, respectively.
Turning to `CCCC(C)NC(=O)[C@H](CC1CCCCC1)NC(=O)c1ccc(O)c(-c2cccc(C(F)(F)F)c2)c1` (some centres undefined), the values for the inhibition in experiment [1], in experiment [2] and in experiment [3] were -1.37%, 3.47% and 0.42%, respectively.
Taken in the same sequence, the figures for `Cc1cc(N2CCCC2)nc(Nc2ccc(NC(=O)c3ccccc3F)cc2)n1` were 1.09%, 2.77% and -0.95%.
Taken in the same sequence, the figures for `COc1cc(N)c(Cl)cc1C(=O)NCC1CCN(c2nc(C)cc(C)n2)CC1` were 1.37%, 0.61% and -0.76%.
Taken in the same sequence, the figures for `COc1cccc(C2CCN(CCN3CCC(NC(=O)c4ccc(-c5ccc(Cl)cc5)cc4)CC3)CC2)c1` were -0.82%, 0.69% and 1.81%.
Turning to `COc1ccc(C(=O)Nc2ccc3nc(N4CCCCC4)cc(C)c3c2)cc1[N+](=O)[O-]`, the values for the inhibition in experiment [1], in experiment [2] and in experiment [3] were 2.05%, 3.3% and 2%, respectively.
For the compound `Cc1nc2ccc3ccc(CNc4ccc5c(c4)CN([C@H](CCC(=O)O)C(=O)O)C5=O)cc3c2c(=O)[nH]1`, the inhibition in experiment [1] stood at 3.36%; in experiment [2], 2.42%; in experiment [3], 10%.
On the same counts, the results for `OCc1c(Cl)cc(Cl)cc1CNCCCNc1nc2ccccc2[nH]1` are 5.72%, 6.27% and 1.01%.
`CC(=O)c1ccc(N2CCN(CCC3(c4ccc(Cl)c(Cl)c4)COCN(C(=O)c4ccccc4)C3)CC2)cc1` (centres undefined): the inhibition in experiment [1] is 4.7%; in experiment [2], 1.18%; in experiment [3] it was -0.21%.
Turning to `COc1ccc(NC(=O)[C@H](CC(C)C)Nc2cc(C)nc(NCc3ccccc3C)n2)cc1`, the inhibition in experiment [1] is 1.76%; in experiment [2], 2.18%; in experiment [3] it was 0.33%.
Consider `O=C(Nc1ccccc1)N(Cc1ccccc1-c1cccc(CNCc2ccc3c(c2)OCO3)c1)C1CCN(Cc2ccccc2)CC1`, for which the inhibition in experiment [1] is -2.93%; in experiment [2], -2.6%; in experiment [3] it was -2.56%.
Take `CCc1cn2c3c(cc(C(=O)N[C@@H](Cc4ccccc4)[C@H](O)CNC4CCOCC4)cc13)N(CC(F)(F)F)S(=O)(=O)CC2`: the inhibition was found to be 2.22% in experiment [1], 2.72% in experiment [2] and 0.88% in experiment [3].
On the same counts, the results for `O=C1CSc2ccc(CNC3CCN(CCc4c(Cl)cnc5ccc(F)cc45)CC3)nc2N1` are 0.93%, 1.12% and 2.97%.
On to `O=C(NC1CCN(CCC(NC(=O)c2ccccc2)c2ccc(Cl)c(Cl)c2)CC1)c1ccc(Cl)cc1` (centres undefined), for which the inhibition in experiment [1] was found to be 3.39%; in experiment [2], 2.33%; in experiment [3] it was 1.88%.
As to `OC(CNc1ccnc(Nc2cccc(Cl)c2)n1)c1ccc(C(F)(F)F)cc1` (centres undefined), the inhibition in experiment [1] was determined as 9.21%; in experiment [2], 7.14%; in experiment [3], 5.22%.
For the compound `Cc1cc(N)c2cc(NC(=O)CCC(=O)Nc3ccc4nc(C)cc(N)c4c3)ccc2n1`, the results for the inhibition in experiment [1], in experiment [2] and in experiment [3] were 5.9%, 6.01% and 8.34%, respectively.
On the same counts, the results for `COc1cc2nc(N3CCC(CNC(=O)c4ccc(-c5ccc(-c6noc(C)n6)cc5C)cc4)CC3)nc(N)c2cc1OC` are 8.2%, 7.8% and 5.29%.
On the same counts, the results for `COc1cc2nc(N3CCN(C(=O)c4cccc(I)c4)CC3)nc(N)c2cc1OC` are 5.23%, 3.9% and -0.04%.
As for `O=C(Nc1ccccc1O)C1CCN(c2ncnc3cc(-c4ccc(F)cc4)sc23)CC1`, the inhibition in experiment [1] is 1.73%; in experiment [2], 2.48%; in experiment [3], -2.46%.
Taken in the same sequence, the figures for `NC1=NC2(CCCC2)C(c2ccc(Cl)c(Cl)c2)C(N)=N1` (centres undefined) were 2.63%, 3.21% and 4.7%.
With `CC(C)n1ncc2c(C(=O)N3CCCCCC3)cc(-c3ccccc3)nc21`, the inhibition in experiment [1] was -0.35%; in experiment [2] it was -0.92%; in experiment [3] it was -5.3%.
Taken in the same sequence, the figures for `Cc1sc(CNCCCNc2cc(=O)c3ccccc3[nH]2)cc1Br` were 0.99%, 0.97% and 0.93%.
Regarding `O=C(/C=C/c1ccccc1F)NC1CCC(CCN2CCc3ccc(-c4cccnc4)cc3CC2)CC1` (centres undefined), the inhibition in experiment [1] is 15.8%; in experiment [2], 15.8%; in experiment [3] it was 20.1%.
In the case of `CCOC(=O)CC[C@H](NC(=O)c1ccc(NS(=O)(=O)c2ccc(-c3cnc(N)[nH]c3=O)cc2)cc1)C(=O)OCC`, the values for the inhibition in experiment [1], in experiment [2] and in experiment [3] were 4.2%, 5.08% and 4.7%, respectively.
Taken in the same sequence, the figures for `CC(CNC(=N)c1cccc(C(=N)NCC(C)Oc2cccc(C3CCCCC3)c2)n1)Oc1cccc(C2CCCCC2)c1` (centres undefined) were 5.5%, 4.37% and 0.74%.
